Test results from PMC7826789 (International Journal of Molecular Sciences, 2021).

These compounds were tested on T1, IKK-alpha. Conditions: Compound Concentration (nM):1000.
T1 construct: gene CHUK
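Further: KINOMEscan scanMAX binding as percent activity remaining versus control; lower means stronger binding.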

In order of falling “Percent Control” value:
1. NS(=O)(=O)c1ccc(N/N=C2\C(=O)Nc3ccc(Cl)cc32)cc1 [GW280670X]  100%
2. C[C@@H](Oc1cc(-n2cnc3ccc(OC4CCN(C)CC4)cc32)sc1C(N)=O)c1ccccc1Cl [GSK579289A]  99%
3. CCc1ccc(Oc2nccc(-c3c(-c4ccc(F)cc4)ncn3C3CCNCC3)n2)cc1 [SB-242719]  99%
4. C/C(Nc1ccc(S(N)(=O)=O)cc1)=C1/C(=O)Nc2ccccc21 [GW335962X]  92%
5. CN1CCN(C(=O)c2ccc(NC(=O)Nc3ccc(N(C)c4ccnc(Nc5ccc(CS(C)(=O)=O)cc5)n4)cc3)cc2)CC1.Cl [GW830263A]  90%
6. COc1ccc2[nH]c3c4[nH]c5ccc(OC)cc5c4c4c(c3c2c1)C(=O)NC4=O [GW296115X]  89%
7. NS(=O)(=O)c1ccc(N/N=C2\C(=O)Nc3ccc(C(=O)NCc4ccncc4)cc32)cc1 [GW300657X]  86%

Each compound was assayed on T2, IKK-beta. Conditions: Compound Concentration (nM):1000.
T2 construct: gene IKBKB

In order of falling “Percent Control” value:
1. COc1ccc2c(-c3ccnc(Nc4cccc(OC(F)(F)F)c4)n3)cnn2n1 [GW810372X]  100%
2. CCS(=O)(=O)c1ccc(OC)c(Nc2ncc(-c3cccc(OC)c3)o2)c1 [GW580509X]  100%
3. COc1cccc(-c2c[nH]c3c(N/N=C/c4ccncc4)ncnc23)c1 [GW814408X]  100%
4. COC(=O)Nc1nc2ccc(Oc3ccc(NC(=O)Nc4cc(C(F)(F)F)ccc4F)cc3)cc2s1.Cl [GW693917A]  100%
5. Cl.c1ccc(Cc2nc3ccc(Nc4ncnc5ccccc45)cc3[nH]2)cc1 [GR269666A]  100%
6. COc1cc(C)c(N(C)C(=O)CN(C)C)cc1Nc1nc(Nc2cccc(F)c2C(N)=O)c2cc[nH]c2n1 [GSK2219385]  100%
7. NS(=O)(=O)c1ccc(N/N=C2\C(=O)Nc3ccc(C(=O)NCCc4c[nH]cn4)cc32)cc1 [GW300660X]  100%
8. CCS(=O)(=O)c1ccc(OC)c(Nc2ncc(-c3cccc(F)c3)o2)c1 [GW621970X]  100%
9. COc1ccc(COc2ccc(Cc3cnc(N)nc3N)cc2OC)cc1 [GW632580X]  100%
10. CN(C)c1cc2c(Nc3ccc4c(cnn4Cc4ccccc4)c3)ncnc2cn1 [GW282974X]  100%
11. Cc1cc(O)cc(C)c1/C=C/c1cncc(C(N)=O)c1 [GW435821X]  100%
12. O=C(Nc1n[nH]c2nc(-c3ccc(O)cc3)c(Br)cc12)C1CC1 [SB-725317]  100%
13. NS(=O)(=O)c1ccc(Nc2ncc(-c3ccccc3)o2)cc1 [GW572399X]  100%
14. Cl.O=C(O[C@H]1CN[C@H](C#Cc2cc3ncnc(Nc4ccc5c(cnn5Cc5ccccc5)c4)c3s2)C1)N1CCOCC1 [GSK200398A]  100%
15. COc1ccccc1-c1cc(/C=C2\C(=O)Nc3ncc(Br)cc32)cc(Br)c1O [GW442130X]  100%
16. COc1cc2ncnc(Nc3ccc4c(cnn4Cc4ccccc4)c3)c2cc1OC.Cl [GW282449A]  100%
17. COc1cc(N2CCN(C(C)C)CC2)ccc1Nc1nc(Nc2ccc(F)cc2C(=O)NC[C@@H](O)CO)c2cc[nH]c2n1 [GSK1392956A]  97%
18. CN(C)CCNC(=O)Nc1ccc(N(C)c2ccnc(Nc3ccc(CS(C)(=O)=O)cc3)n2)cc1.Cl [GW830900A]  97%
19. COc1cccc(-n2ncc3c(N/N=C/c4ccncc4)ncnc32)c1 [GW784752X]  94%
20. COc1cc2ncn(-c3cc(O[C@H](C)c4ccccc4Cl)c(C(N)=O)s3)c2cc1OC [GSK237701A]  92%
21. Cl.O=C(Nc1ccc(Oc2ccc3[nH]c(NC(=O)c4ccco4)nc3c2)cc1)Nc1cc(C(F)(F)F)ccc1F [GW683134A]  88%
22. NS(=O)(=O)c1ccc(N/N=C2\C(=O)Nc3ccc(-c4cnco4)cc32)cc1 [GW276655]  76%
23. CC1=C(C(=O)Nc2ccc3[nH]ncc3c2)C(c2ccc(Cl)c(Cl)c2)CC(=O)N1 (stereo not drawn) [GSK299115A]  76%
24. CC1=C(C(=O)Nc2ccc3[nH]ncc3c2)C(c2ccc3ccccc3c2)CC(=O)N1 (stereo not drawn) [GSK270822A]  72%
25. COc1ccc2cc(-c3c(-c4ccncc4)nc(-c4ccc(S(C)(=O)=O)cc4C)n3C)ccc2c1 [SB-633825]  66%
26. COc1cc(/C=N/Nc2ncnc3[nH]ncc23)ccc1O [GW578748X]  33%
